Results published in PubChem BioAssay (EPA / NIEHS).
Inconclusive results are not listed. Active and inactive are the calls of the source. How the source made its calls, unless noted: active means hit-call score of the fitted dose curve at least 0.9, where 1 is the maximum; inconclusive means response in the unintended direction; inactive means score below 0.9.

Assays:
[1] = molecular target: Estrogen receptor beta (Homo sapiens) (UniProt Q92731); test: OT_ER_ERbERb_1440: Odyssey Thera (OT) 24-hour HEK293T Protein-Complementation Assay for Estrogen Receptor-beta/-beta Homodimer (AID 2283380);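 further: scored as signal increase over DMSO baseline for both agonists and antagonists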
Method in brief: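 HEK293T cells stably expressing ER beta LBD (aa 310-547) homodimer fragment-complementation reporter, dosed 24 h. Cells formaldehyde-fixed, Draq5-stained; gain in nuclear (agonist) or nuclear plus cytoplasmic (antagonist) fluorescence versus DMSO read by laser scanning cytometry.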

[2] = molecular target: Estrogen receptor (Homo sapiens) (UniProt P03372); test: OT_ERa_GFPERaERE_0480: Odyssey Thera (OT) 8-hour HeLa Transcription Induction Assay for Estrogen Receptor (AID 2283381; active means hit-call score of the fitted dose curve at least 0.9, where 1 is the maximum; inactive means score below 0.9)
Method in brief: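 Fluorescence microscopy with high-content image analysis measures ERE-driven GFP induction in HeLa cells at 8 h post-dose. Increases fitted against DMSO baseline.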

[3] = molecular target: Estrogen receptor (Homo sapiens) (UniProt P03372); test: OT_ERa_GFPERaERE_0120: Odyssey Thera (OT) 2-hour HeLa Transcription Induction Assay for Estrogen Receptor (AID 2283382)
Method in brief: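 Fluorescence-microscopy images of the GFP-ERα/ERE reporter, scored by high-content image algorithms, give the readout. HeLa exposure lasted 2 h, and only signal increase over DMSO was fitted.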

[4] = molecular target: Retinoic acid receptor RXR-alpha (Homo sapiens) (UniProt P19793); test: OT_NURR1_NURR1RXRa_1440: Odyssey Thera (OT) 24-hour HEK293T Protein Complementation Assay for Nurr1/retinoid X receptor (RXR) (AID 2283386)
Method in brief: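 Gain in fluorescence, fitted relative to DMSO, reflects Nurr1–RXRα association in HEK293T cells after 24 h dosing. Bait and prey are each linked to a reporter-protein fragment that reassembles on interaction.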

[5] = molecular target: Peroxisome proliferator-activated receptor gamma (Homo sapiens) (UniProt P37231); test: OT_PPARg_PPARgSRC1_1440: Odyssey Thera (OT) 24-hour Protein-Complementation Assay for Peroxisome Proliferator-activated Receptor Gamma/ SRC-1 Co-activator (AID 2283388);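 further: nuclear to cytoplasmic ratio of reconstituted Venus YFP fluorescence in fixed imaged cells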
Method in brief: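 Transient HEK293T, YFP fragments 1-158/159-239 (mutant IFP1/IFP2) fused to PPARg/SRC-1; 24 h dosing; fix 4% formaldehyde, Draq5; Opera imaging 488/635 nm; N/C ratio, gain vs DMSO.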

[6] = molecular target: Retinoic acid receptor RXR-alpha (Homo sapiens) (UniProt P19793); test: OT_NURR1_NURR1RXRa_0480: Odyssey Thera (OT) 8-hour HEK293T Protein Complementation Assay for Nurr1/retinoid X receptor (RXR) (AID 2283385)
Method in brief: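 Interaction of Nurr1 with RXRα read as reconstituted reporter fluorescence in a HEK293T fragment-complementation system, 8 h post-treatment; increase over DMSO baseline analysed.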

Measured: outcome

Chain of Retinoic acid receptor RXR-alpha (Homo sapiens) (P19793 whole entry, looked up, the tested form may be a part): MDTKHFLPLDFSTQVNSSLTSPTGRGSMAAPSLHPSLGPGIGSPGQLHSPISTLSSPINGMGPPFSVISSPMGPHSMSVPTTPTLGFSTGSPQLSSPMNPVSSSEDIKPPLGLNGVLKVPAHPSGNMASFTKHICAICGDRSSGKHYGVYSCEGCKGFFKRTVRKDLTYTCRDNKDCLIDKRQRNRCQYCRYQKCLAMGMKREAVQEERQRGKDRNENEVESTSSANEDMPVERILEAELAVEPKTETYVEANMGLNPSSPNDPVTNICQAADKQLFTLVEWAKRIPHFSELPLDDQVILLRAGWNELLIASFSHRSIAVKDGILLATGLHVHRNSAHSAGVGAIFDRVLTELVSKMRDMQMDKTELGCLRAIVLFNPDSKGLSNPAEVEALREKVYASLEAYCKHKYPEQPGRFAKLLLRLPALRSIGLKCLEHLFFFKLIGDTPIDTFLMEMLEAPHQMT
Chain of Peroxisome proliferator-activated receptor gamma (Homo sapiens) (P37231 whole entry, looked up, the tested form may be a part): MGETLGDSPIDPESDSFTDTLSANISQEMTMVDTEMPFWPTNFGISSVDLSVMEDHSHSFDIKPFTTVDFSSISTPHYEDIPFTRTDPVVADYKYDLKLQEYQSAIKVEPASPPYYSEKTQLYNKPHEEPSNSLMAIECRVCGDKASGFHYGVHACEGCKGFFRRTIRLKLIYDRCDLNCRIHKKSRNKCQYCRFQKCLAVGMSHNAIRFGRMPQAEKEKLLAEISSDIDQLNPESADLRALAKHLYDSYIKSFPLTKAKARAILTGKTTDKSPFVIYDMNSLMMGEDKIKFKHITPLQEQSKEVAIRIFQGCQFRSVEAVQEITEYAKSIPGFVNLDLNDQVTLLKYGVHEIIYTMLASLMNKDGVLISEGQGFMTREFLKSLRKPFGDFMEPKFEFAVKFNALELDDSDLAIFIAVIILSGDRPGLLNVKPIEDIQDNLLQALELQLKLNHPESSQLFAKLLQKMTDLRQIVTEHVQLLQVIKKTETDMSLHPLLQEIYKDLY
Chain of Estrogen receptor (Homo sapiens) (P03372 whole entry, looked up): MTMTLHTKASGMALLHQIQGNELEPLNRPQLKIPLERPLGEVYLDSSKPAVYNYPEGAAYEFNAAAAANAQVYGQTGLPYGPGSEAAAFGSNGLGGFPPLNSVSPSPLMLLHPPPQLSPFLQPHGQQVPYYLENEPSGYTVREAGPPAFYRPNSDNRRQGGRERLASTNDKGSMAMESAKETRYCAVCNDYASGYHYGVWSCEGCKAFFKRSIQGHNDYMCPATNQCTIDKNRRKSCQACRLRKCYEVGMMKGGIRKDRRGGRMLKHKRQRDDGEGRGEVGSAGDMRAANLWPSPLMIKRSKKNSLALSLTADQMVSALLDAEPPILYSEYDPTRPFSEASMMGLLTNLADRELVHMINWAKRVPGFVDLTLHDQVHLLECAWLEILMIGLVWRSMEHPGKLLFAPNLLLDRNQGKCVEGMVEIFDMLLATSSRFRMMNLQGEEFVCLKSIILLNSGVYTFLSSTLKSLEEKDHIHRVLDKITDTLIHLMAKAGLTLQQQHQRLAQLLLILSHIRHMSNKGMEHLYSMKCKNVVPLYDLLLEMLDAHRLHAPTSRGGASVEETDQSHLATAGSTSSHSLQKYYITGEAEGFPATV
Chain of Estrogen receptor beta (Homo sapiens) (Q92731 whole entry, looked up, the tested form may be a part): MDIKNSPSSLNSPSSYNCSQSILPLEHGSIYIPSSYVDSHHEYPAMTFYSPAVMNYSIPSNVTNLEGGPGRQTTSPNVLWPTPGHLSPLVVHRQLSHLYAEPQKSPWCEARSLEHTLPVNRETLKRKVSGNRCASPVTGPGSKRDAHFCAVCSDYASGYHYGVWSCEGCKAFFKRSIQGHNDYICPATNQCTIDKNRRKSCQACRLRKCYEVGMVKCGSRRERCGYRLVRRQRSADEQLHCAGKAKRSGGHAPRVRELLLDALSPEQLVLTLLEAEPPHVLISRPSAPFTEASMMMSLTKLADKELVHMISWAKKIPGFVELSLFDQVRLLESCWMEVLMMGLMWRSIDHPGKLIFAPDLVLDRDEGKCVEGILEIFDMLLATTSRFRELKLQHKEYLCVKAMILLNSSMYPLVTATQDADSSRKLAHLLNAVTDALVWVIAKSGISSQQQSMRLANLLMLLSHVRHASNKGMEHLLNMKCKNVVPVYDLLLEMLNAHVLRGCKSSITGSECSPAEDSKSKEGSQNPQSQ

COC(N)=O
not listed: [6]
inactive: all other assays above

O=C(O)C(Cl)Cl
not listed: [1]
inactive: all other assays above

c1ccc2c(c1)sc1ccccc12
inactive: [2] | [3] | [5]
